Assay results as given in PubChem BioAssay (NCI).
About 83,000 compounds went through this panel and 20% of them were active in at least one assay; those are over-represented in the sample as a whole.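 The endpoint reported here, percent growth, reads 100 for growth as untreated, 0 for no net growth and -100 for all cells dead.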 Calls of active or inactive are those of the source. The calls were made as follows: active = growth percent below 10; inactive = the rest.

system: MDA-MB-231 breast; experiment: NCI-60 one-dose screen, 48 h (100 = growth as untreated, 0 = no growth, -100 = all killed); conditions: 10 µM unless noted

Compound | growth
O=C(/C=C/c1ccc2ccccc2c1)Nc1ncc(Cc2ccccc2)s1 | 28.5% (inactive)
O=C1c2cc3c(cc2-c2c1c1ccc(F)cc1c(=O)n2CCCN1CCOCC1)OCO3 | 105% (inactive)
C=C1CC[C@@H](C(=O)OC)Cc2nc(C)ccc21 | 108% (inactive)
CCN1CCN(C(=O)[C@]23CCC(C)(C)C[C@@H]2C2=CC[C@@H]4[C@@]5(C)C/C(=C/c6cccnc6)C(=O)C(C)(C)[C@@H]5CC[C@@]4(C)[C@]2(C)CC3)CC1 | 40.7% (inactive)
Nc1c(C(=O)Nc2cccc3ccccc23)sc2nc3c(cc12)CCCC3 | 33.2% (inactive)
CC(C)(C)c1cc(-n2c(-c3ccc(Cl)cc3)nc3cc(C(=O)Nc4ccc(Cl)cc4)ccc32)n[nH]1 | 79.8% (inactive)
Fc1ccc(Nc2nnc(-c3ccc(Cl)cc3)o2)cc1 | 85.9% (inactive)
O=C1/C(=C\c2ccc(Br)o2)SC(=S)N1CCc1ccc(O)cc1 | 53.2% (inactive)
CC(=O)c1c(C)[nH]c(-c2nc3ccc(N4CCN(C)CC4)cc3[nH]2)c1-c1ccc2c(c1)OCCO2 | 36% (inactive)
COc1ccc2[nH]c(-c3ccc(Cl)cc3)cc(=O)c2c1 | 95.6% (inactive)
CCC1C(=O)COC1=O (stereo not drawn) | -22.4% (active)
COc1ccc(O)c(-c2cc(-c3ccc(Cl)cc3)c(C#N)c(=O)[nH]2)c1 | 61.2% (inactive)
C=C(C)[C@@H]1CC[C@]2(C)[C@H](CC[C@@H]3[C@H]4[C@H]5OC[C@@]4(CCC5(C)C)CC[C@]32C)[C@@]1(C)CCCN | 16.7% (inactive)
CN1CCN(CCOc2ccc(-c3cnc4c(-c5cccc(F)c5)cnn4c3)cc2)CC1 | 47.7% (inactive)
Cc1cc(N(CCNc2ccnc3cc(Cl)ccc23)Cc2ccco2)nc(Cl)n1 | -75.4% (active)
COc1ccc(CCN2C(=O)C(C)(C)SC2=S)cc1OC | 97.5% (inactive)
Cc1cc2nc3c4cc(O)ccc4n(CCN(C)C)c3nc2cc1C | -5.62% (active)
CCCCC(=O)OC1CCCCC1C (stereo not drawn) | 106% (inactive)
COc1ccc2c(c1)c(-c1nc(-c3c[nH]c4ncccc34)cs1)cn2CCCN1CCCCC1 | 29.3% (inactive)

Compound | growth
CC(=O)c1c(C)[nH]c(-c2nc3ccc(N4CCN(C)CC4)cc3[nH]2)c1-c1ccc(OCC2CCOCC2)cc1 | 37.4% (inactive)
Cc1nc([P+](c2ccccc2)(c2ccccc2)c2ccccc2)c(Sc2sc(-c3ccccc3)nc2[P+](c2ccccc2)(c2ccccc2)c2ccccc2)o1 | 14.2% (inactive)
NNC(=O)c1nc2ccccc2[nH]1 | 103% (inactive)
O=P(O)(c1ccccc1)c1ccccc1I | 97.1% (inactive)
COc1ccc(OC)c(-c2c(C#N)c(-c3ccco3)nc3c2c(-c2ccccc2)nn3-c2ccccc2)c1 | 90% (inactive)
CNC(=O)c1cc(Oc2ccc3nc(NC(=O)Nc4ccc(Cl)cc4)sc3c2)ccn1 | 34.4% (inactive)
Clc1cc(Cl)cc(Nc2ccc3c(OCCCN4CCOCC4)cccc3n2)c1 | -24.6% (active)
N#CC1=C(N)Oc2c(c(N)nn2-c2ccccc2)C1c1ccc(Cl)cc1Cl (stereo not drawn) | 97.4% (inactive)
CC(C)(C)c1ccc(OCCCCCCCN2CCNCC2)cc1 | 19.3% (inactive)
Cc1cc(Cl)nc(N(CCCNc2ccnc3cc(Cl)ccc23)Cc2ccco2)n1 | 22.9% (inactive)
CC1(C)NCCC[C@]2(C)[C@H]3CC[C@@H]4[C@H]5[C@H](C(=O)/C=C/c6ccccn6)CC[C@]5(CO)CC[C@@]4(C)[C@]3(C)CC[C@@H]12 | 71.1% (inactive)
NCCNc1nc(-c2ccccc2)nc2nc(-c3ccccc3)oc12 | 92.8% (inactive)
COc1cnc2c(c1)C(=O)c1c-2n(CCCNC(C)C)c(=O)c2cc([N+](=O)[O-])ccc12 | -60.5% (active)
COc1cnc2c(c1)C(=O)c1c-2n(CCCNC2=NCCS2)c(=O)c2cc([N+](=O)[O-])ccc12 | -58.4% (active)
CCC(c1ccc(OC)cc1)C(CC)c1ccc(O)c(CN2CCCCC2)c1 (stereo not drawn) | 77.6% (inactive)
COc1cc2nc(Cl)nc(Nc3cccc(C(=O)/C=C/c4ccccc4)c3)c2cc1OC | 67.6% (inactive)
CC1(C)C(=O)/C(=C\c2ccco2)C[C@]2(C)[C@H]3CC[C@@H]4[C@@H](C(=O)/C=C/c5ccco5)CC[C@@]4(C)[C@]3(C)CC[C@@H]12 | 56% (inactive)
CCCC1CCCCN1C(=O)OCC(C)C (stereo not drawn) | 109% (inactive)
Cc1ccc(-c2nn(Cc3cn(-c4cc(C)nc5ccccc45)nn3)c3ncnc(N)c23)cc1 | 33.1% (inactive)
